Most compounds without a hit are left out; they make up all but 21% or so of the library.
FBPA Giardia inh: inhibitors of Giardia lamblia fructose-1,6-bisphosphate aldolase | purified Giardia FBPA | A8B2U2 | Potency, µM (top dose mostly 59.6 µM), for the others: at the highest dose activity, negative = inhibition, most hits filed as inhibitors | 0.71% of 290,000 active; note: potency is the fitted concentration of half-maximal effect; % is set by controls: 0 for no effect and ±100 for the full control effect; nearly all actives have a fitted effect of over 55% in size
Target sequence (A8B2U2 whole entry, looked up): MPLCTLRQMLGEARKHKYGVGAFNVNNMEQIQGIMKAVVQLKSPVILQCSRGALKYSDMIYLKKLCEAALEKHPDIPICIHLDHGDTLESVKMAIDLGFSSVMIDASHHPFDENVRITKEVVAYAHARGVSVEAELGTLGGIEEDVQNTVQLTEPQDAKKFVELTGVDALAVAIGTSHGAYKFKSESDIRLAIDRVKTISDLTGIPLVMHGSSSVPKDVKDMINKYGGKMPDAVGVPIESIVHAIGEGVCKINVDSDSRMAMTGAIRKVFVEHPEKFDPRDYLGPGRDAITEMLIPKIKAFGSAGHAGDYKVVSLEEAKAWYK
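40 nM FBPA preincubated 10 min at RT with compound (up to 57.5 uM final), then substrate plus GAPDH/TPI/NAD/arsenate coupling and diaphorase/resazurin added. Fluorescence read after 20 min at RT, 525/598 nm.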
NS1 function inh: influenza NS1 inhibition; 0.4% of 270,000 active; Potency, µM (series often up to 46.1 µM), inactives show at the top dose activity, positive = more growth; AID 2326; calls by dose curve; note: potency is the fitted concentration of half-maximal effect; actives are rising curves; nearly all actives have a fitted effect of over 50% in size
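Growth recovery, yeast-based: influenza A NS1 expressed in S. cerevisiae causes slow growth, and suppressors are detected by OD600. The parent strain without NS1 is used as positive control.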
Shiga toxin inh: inhibitors of Shiga toxin in Vero cells | inhibition, % at 38.7 µM | Vero cells, Shiga toxin protein synthesis inhibition reporter | 9.2% of 290,000 active; in the data active = inhibition mostly above about 28%, no sharp cut-off; inactive = mostly below about 43%; note: 0% is about no effect
Pf growth 96h: inhibits malaria parasite growth, 96 h; P. falciparum luciferase reporter growth, 96 h; Potency, µM (highest dose often 28.7 µM), inactives show at the highest dose activity change, negative = inhibition, usual class: inhibitors; 6.9% of 320,000 active; note: potency is the fitted concentration of half-maximal effect; % is set by controls: 0 for no effect and ±100 for the full control effect
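Parasite growth measured via integrated firefly luciferase reporter in P. falciparum. Infected erythrocytes at 2% hematocrit, 0.05% parasitemia final were treated 96 hours at 37 C under 5% CO2, and luminescence was read.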
CHX counter: affects cycloheximide protein synthesis inhibition readout, counter-screen | AID 2314 | max response, % | cell reporter, cycloheximide protein synthesis inhibition counterscreen | 12% of 300,000 active; in the data active = max response mostly above about 13%, no sharp cut-off; inactive = mostly below about 14%; note: read at 38.3 µM for the half of the compounds with a filed dose; 0% is about no effect
Pf growth 48h: P. falciparum growth inhibition at 48 hours (one generation). AID 504832. 5.9% of 310,000 active. Potency, µM (highest dose often 28.7 µM), for inactives: top-dose activity change, negative = inhibition, actives largely listed as inhibitors. P. falciparum luciferase growth in erythrocytes, 48 h; note: potency is the fitted concentration of half-maximal effect; % is set by controls: 0 for no effect and ±100 for the full control effect
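Growth was read as firefly luciferase luminescence after a 48 h, 37 C, 5% CO2 exposure of compounds to reporter-bearing P. falciparum cultures (0.1% parasitemia, 2% hematocrit final) in Albumax-supplemented RPMI 1640.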
* marks the source's active call; other numbers are inactive results. Unless noted, calls come from the whole dose curve; as a rule, active = well fitted curve in the direction sought with a large enough effect; inconclusive = small, poorly fitted or top-dose-only effect, or another doubt; inactive = no such curve, though single readings can be large; an effect the other way counts as inactive or inconclusive.

Results for O=C(NCCN1CCOCC1)c1cccc(S(=O)(=O)N(Cc2ccccc2)c2ccccc2)c1 ?
Pf growth 96h: -2%; Pf growth 48h: 0%

Results for CCNC(=O)[C@H]1O[C@H](n2cnc3c(N)nc(NCCc4ccc(CCC(=O)O)cc4)nc32)[C@@H](O)[C@@H]1O ?
FBPA Giardia inh: 0%

Results for CCC(=O)N(Cc1ccco1)c1nc(-c2ccc(OC)cc2)cs1 ?
FBPA Giardia inh: 2%; NS1 function inh: 6%; Shiga toxin inh: 45; Pf growth 96h: inconclusive; CHX counter: -2; Pf growth 48h: -27%

How did C#CCn1c(S(=O)(=O)Cc2ccc(OC)cc2)nc(-c2ccccc2)c1-c1ccccc1 do in these assays?
FBPA Giardia inh: -6%; NS1 function inh: 18%; Shiga toxin inh: -19; Pf growth 96h: inconclusive; CHX counter: 3; Pf growth 48h: inconclusive

Results for COc1ccc(/C=N/N2CCOCC2)cc1OCc1ccccc1 ?
FBPA Giardia inh: -4%; Shiga toxin inh: 16; Pf growth 96h: 8%; CHX counter: 9; Pf growth 48h: 22%

Results for CC(=O)Nc1cccc2c1C(=O)N(c1ccc(OC(C)=O)cc1)C2=O ?
FBPA Giardia inh: -4%; NS1 function inh: -2%; Shiga toxin inh: 11; Pf growth 96h: 2.6µM*; CHX counter: 3; Pf growth 48h: 4%

How did C=C(C)CNC(=O)CCc1nnc(Cc2cccc(C(F)(F)F)c2)o1 do in these assays?
FBPA Giardia inh: 0%; NS1 function inh: -7%; Shiga toxin inh: 123*; Pf growth 96h: -1%; CHX counter: 44*; Pf growth 48h: 17%

Results for COC(=O)c1sccc1-c1ccc(C(=O)Nc2cccnc2)o1 ?
FBPA Giardia inh: -2%; NS1 function inh: -2%; Shiga toxin inh: 127*; Pf growth 96h: inactive; CHX counter: 39*; Pf growth 48h: 101%

What do the screens show for `Cn1c2ccccc2c(=O)c2c(=O)n(-c3ccccc3)c(C3CCCCC3)nc21`?
FBPA Giardia inh: 2%; NS1 function inh: 29%; Shiga toxin inh: 14; Pf growth 96h: 9.3µM*; CHX counter: -4; Pf growth 48h: 9.3µM*

How did CC(C)COc1ccc(C(=O)N/C(=C\c2cccc([N+](=O)[O-])c2)C(=O)OC(C)C)cc1 do in these assays?
NS1 function inh: 12%; Shiga toxin inh: 11; Pf growth 96h: 13%; CHX counter: -3; Pf growth 48h: 0.15µM*

Results for Cn1c(Cn2nnc3ccccc32)nnc1SCC(=O)N1c2ccccc2Sc2ccccc21 ?
FBPA Giardia inh: 10%; NS1 function inh: -14%; Shiga toxin inh: -16; Pf growth 96h: 10µM*; CHX counter: -4; Pf growth 48h: inconclusive

What do the screens show for `CN(C(=S)NC(=O)c1ccccc1)C1CCCCC1`?
FBPA Giardia inh: inconclusive; NS1 function inh: 0%; Shiga toxin inh: 34*; Pf growth 96h: inconclusive; CHX counter: 15*; Pf growth 48h: inconclusive

How did CC(C)CC(NC(=O)C1CCC(=O)N1)C(=O)NC(CC(C)C)C(=O)N1CCCC1C(N)=O (stereo unspecified) do in these assays?
FBPA Giardia inh: 14%; NS1 function inh: -10%; Shiga toxin inh: 12; Pf growth 96h: inconclusive; CHX counter: -1; Pf growth 48h: -1%

Results for CSc1cccc(NC(=O)Nc2ccc(Cl)cc2)c1 ?
FBPA Giardia inh: 1%; NS1 function inh: -18%; Shiga toxin inh: 28; Pf growth 96h: inconclusive; CHX counter: 12; Pf growth 48h: inconclusive

What do the screens show for `CCOc1ccc(C2C(C(=O)/C=C/c3ccco3)=C(O)C(=O)N2CCN2CCOCC2)cc1OC` (stereo unspecified)?
FBPA Giardia inh: 7.9µM*; Shiga toxin inh: 22; Pf growth 96h: 8%; CHX counter: -4; Pf growth 48h: 10%

Results for CCCCC1(C)NC(=O)N(CC(=O)Nc2cc(S(=O)(=O)N3CCOCC3)ccc2Cl)C1=O (stereo unspecified) ?
Pf growth 96h: 3%; Pf growth 48h: -16%
